Measured values from the supplement of paper PMC12067093, “Discovery and optimisation of a covalent ligand for TRIM25 and its application to targeted protein ubiquitination” (Chemical Science, 2025).
Of roughly 21,000 targets only a part is listed; those with the largest changes were picked by preference.

Compound: Cc1cc(ccc1-c1ccccc1)C(=O)N1CCCN(CC1)C(=O)CCl [compound 10]
Assay: probe-labelled cysteine peptide fold change vs DMSO (competition) (log2 fold change); higher = less target engagement (more negative = stronger competition)
Conditions: THP-1, incubation time: 4 h
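Also: competitive profiling in live THP-1 cells: cysteine peptides tagged with an iodoacetamide desthiobiotin (IA-DTB) probe, intensity after compound treatment relative to DMSO-treated cells.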

Chain of UniProt Q9UNH7 (Q9UNH7 whole entry, looked up): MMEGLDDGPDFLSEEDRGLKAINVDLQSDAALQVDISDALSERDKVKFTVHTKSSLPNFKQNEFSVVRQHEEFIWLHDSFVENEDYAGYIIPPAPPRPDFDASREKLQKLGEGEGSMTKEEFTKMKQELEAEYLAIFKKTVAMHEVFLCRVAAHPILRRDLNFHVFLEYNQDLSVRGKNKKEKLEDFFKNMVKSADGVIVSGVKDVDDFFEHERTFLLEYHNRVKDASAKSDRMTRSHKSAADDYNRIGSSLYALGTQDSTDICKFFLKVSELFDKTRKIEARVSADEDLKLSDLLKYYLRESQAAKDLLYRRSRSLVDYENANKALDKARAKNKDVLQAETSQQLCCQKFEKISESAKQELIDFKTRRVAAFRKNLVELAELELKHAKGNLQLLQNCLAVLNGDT
Chain of UniProt Q15022 (Q15022 whole entry, looked up): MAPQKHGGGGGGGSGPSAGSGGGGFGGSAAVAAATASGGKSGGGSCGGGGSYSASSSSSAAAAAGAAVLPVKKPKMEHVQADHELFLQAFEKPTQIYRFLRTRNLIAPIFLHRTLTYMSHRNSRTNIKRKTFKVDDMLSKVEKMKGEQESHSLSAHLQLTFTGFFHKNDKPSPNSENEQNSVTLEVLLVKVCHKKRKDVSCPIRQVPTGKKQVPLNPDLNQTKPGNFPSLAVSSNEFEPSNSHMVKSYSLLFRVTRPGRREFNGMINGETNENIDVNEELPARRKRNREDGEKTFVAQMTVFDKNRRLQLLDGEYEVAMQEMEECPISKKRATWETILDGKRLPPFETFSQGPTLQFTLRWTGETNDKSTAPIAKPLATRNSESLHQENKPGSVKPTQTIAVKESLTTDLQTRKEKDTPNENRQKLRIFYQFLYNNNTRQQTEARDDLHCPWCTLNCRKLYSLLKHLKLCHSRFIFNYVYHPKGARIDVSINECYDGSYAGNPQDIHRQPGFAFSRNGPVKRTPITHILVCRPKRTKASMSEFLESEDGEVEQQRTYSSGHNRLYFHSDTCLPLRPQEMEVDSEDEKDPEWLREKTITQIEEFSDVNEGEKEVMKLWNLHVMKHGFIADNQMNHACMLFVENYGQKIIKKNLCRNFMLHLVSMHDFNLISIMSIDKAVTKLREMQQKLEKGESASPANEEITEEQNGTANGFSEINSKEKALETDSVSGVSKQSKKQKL
Chain of UniProt Q5TEJ8 (Q5TEJ8 whole entry, looked up): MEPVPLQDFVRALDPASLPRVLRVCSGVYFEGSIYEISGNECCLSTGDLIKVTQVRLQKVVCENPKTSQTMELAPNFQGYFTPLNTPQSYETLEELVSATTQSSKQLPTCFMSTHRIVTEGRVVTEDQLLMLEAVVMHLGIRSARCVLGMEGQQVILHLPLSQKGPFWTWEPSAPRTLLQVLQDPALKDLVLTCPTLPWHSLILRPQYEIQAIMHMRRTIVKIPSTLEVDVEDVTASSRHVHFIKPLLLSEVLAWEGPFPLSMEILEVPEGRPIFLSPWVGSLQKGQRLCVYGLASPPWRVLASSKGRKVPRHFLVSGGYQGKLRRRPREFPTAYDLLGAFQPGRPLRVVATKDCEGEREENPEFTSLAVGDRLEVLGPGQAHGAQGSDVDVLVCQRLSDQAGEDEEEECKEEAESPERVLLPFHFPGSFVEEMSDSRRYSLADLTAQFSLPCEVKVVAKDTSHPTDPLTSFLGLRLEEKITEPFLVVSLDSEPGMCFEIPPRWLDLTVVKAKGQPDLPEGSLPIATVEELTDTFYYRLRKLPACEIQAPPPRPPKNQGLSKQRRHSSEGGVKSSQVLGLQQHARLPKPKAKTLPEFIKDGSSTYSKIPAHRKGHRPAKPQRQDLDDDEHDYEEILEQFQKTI
Chain of UniProt P08240 (P08240 whole entry, looked up): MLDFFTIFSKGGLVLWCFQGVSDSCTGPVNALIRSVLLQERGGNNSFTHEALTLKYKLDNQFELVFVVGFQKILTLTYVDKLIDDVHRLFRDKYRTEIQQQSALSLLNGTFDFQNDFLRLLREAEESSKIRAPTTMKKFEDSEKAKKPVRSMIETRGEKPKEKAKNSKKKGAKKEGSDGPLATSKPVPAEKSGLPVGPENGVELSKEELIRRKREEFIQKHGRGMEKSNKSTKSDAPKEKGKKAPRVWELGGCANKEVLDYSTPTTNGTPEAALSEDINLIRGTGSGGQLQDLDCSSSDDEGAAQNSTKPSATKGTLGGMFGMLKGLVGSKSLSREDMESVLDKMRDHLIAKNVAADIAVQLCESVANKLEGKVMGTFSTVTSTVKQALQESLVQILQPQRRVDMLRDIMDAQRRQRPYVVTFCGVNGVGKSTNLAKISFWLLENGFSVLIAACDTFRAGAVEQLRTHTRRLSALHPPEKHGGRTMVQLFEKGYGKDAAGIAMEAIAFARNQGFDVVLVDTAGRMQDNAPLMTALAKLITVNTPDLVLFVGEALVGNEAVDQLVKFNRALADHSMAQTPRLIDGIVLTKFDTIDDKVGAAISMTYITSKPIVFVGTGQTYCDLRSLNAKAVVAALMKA
Chain of UniProt Q5JU69 (Q5JU69 whole entry, looked up): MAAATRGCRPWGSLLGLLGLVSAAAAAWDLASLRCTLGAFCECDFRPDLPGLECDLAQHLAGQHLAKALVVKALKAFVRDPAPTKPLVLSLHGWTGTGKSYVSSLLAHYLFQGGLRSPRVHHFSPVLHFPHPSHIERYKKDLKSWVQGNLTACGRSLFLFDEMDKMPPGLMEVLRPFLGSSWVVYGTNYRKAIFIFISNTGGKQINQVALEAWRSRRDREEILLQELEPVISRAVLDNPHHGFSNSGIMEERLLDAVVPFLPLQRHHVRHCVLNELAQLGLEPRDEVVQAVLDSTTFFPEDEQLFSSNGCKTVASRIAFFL
Chain of UniProt Q86WV6 (Q86WV6 whole entry, looked up): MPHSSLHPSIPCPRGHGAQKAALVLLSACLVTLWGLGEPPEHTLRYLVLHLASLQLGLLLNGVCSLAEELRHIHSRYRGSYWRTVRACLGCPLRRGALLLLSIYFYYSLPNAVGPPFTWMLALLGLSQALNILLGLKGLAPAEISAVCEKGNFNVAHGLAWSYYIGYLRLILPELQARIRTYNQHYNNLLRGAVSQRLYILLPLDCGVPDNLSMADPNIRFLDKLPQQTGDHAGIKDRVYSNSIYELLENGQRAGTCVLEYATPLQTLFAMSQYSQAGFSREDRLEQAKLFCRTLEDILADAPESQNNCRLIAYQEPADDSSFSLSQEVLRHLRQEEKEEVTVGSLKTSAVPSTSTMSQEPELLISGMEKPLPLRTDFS
Chain of UniProt Q9NVR7 (Q9NVR7 whole entry): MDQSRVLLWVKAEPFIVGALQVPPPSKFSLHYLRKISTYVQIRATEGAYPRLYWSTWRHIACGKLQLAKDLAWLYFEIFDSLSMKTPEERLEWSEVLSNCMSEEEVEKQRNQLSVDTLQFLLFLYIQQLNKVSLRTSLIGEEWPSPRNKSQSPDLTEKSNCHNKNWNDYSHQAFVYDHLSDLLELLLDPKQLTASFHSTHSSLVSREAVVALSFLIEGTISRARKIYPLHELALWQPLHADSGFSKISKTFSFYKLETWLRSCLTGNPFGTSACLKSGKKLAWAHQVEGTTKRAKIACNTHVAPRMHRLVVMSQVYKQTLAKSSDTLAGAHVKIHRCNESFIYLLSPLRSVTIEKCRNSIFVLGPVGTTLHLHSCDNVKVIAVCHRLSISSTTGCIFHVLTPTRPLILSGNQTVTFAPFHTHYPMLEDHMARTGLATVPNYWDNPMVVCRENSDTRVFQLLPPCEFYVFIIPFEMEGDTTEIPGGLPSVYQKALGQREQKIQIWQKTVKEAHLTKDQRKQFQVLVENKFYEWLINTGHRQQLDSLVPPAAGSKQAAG
Chain of UniProt O60343 (O60343 whole entry, looked up): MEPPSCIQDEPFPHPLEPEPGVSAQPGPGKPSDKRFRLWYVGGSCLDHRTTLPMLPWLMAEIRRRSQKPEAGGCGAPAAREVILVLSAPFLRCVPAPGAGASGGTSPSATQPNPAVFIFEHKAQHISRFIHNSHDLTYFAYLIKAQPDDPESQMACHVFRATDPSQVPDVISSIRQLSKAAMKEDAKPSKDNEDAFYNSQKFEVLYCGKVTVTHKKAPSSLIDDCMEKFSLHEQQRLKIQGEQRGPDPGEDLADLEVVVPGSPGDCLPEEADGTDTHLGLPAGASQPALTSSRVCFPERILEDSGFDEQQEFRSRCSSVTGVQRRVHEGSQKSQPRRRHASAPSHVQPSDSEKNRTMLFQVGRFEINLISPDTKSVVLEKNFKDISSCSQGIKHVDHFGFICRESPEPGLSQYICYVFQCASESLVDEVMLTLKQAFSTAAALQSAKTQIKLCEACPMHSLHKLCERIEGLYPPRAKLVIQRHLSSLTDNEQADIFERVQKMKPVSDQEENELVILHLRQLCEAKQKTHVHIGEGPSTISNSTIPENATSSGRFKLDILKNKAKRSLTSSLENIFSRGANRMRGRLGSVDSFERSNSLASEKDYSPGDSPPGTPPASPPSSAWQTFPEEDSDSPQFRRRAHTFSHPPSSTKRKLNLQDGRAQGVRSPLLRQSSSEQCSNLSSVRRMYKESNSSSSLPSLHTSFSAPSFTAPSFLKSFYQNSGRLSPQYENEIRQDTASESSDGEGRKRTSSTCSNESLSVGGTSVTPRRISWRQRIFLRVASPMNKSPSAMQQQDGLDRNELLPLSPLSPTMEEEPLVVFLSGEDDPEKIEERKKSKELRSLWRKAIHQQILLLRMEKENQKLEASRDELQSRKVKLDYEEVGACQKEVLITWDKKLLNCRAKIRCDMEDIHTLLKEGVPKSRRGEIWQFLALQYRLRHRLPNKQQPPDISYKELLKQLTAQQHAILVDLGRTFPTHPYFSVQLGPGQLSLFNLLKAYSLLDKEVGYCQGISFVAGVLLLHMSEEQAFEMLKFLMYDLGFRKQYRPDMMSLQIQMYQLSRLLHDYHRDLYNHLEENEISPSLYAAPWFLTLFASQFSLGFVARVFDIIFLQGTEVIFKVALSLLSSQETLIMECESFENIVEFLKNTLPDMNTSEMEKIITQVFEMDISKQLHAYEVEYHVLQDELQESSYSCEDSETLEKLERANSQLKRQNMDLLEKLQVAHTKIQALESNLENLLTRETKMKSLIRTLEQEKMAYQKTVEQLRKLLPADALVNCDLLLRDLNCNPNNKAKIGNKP

Target	probe-labelled cysteine peptide fold change (10 µM)	probe-labelled cysteine peptide fold change (50 µM)
TMA16_Q96EY4_162_KICANDAIPK (UniProt Q96EY4)	-0.041	-0.333
SRPK2_P78362_320_IIEENITSAAPSNDQDGEYCPEVK (UniProt P78362)	-0.0943	0.0113
TNFAIP3_P21580_158_SQEFVETGLCYDTR (UniProt P21580)	-0.274	0.0322
ST14_Q9Y5Y6_602+604_DCDCGLR (UniProt Q9Y5Y6)	-0.217	-1.07
TNS3_Q68CZ2_512_DRETDILDDEMPHHDLHSVDSLGTLSSSEGPQSAHLGPFTCHK (UniProt Q68CZ2)	-0.555	-1.66
TARS_P26639_261_CGPLIDLCR (UniProt P26639)	0.0971	0.248
TBC1D15_Q8TC07_184_YVVLCESPQDKR (UniProt Q8TC07)	0.0621	-0.0543
STXBP3_O00186_114_AAYIYFTDFCPDNLFNK (UniProt O00186)	0.0291	0.184
SUZ12_Q15022_494_IDVSINECYDGSYAGNPQDIHR (UniProt Q15022)	0.105	0.302
TLN1_Q9Y490_1363_ECDNALRELETVR (UniProt Q9Y490)	-0.431	-1
SP9_P0CG40_308_ATCDCPNCQEAER<|>SP8_Q8IXZ3_332_ATCDCPNCQEAER (UniProt Q8IXZ3+P0CG40)	0.0559	0.393
SNX6_Q9UNH7_149_TVAMHEVFLCR (UniProt Q9UNH7)	-0.37	-1.4
SYK_P43405_597_MGCPAGCPR (UniProt P43405)	0.0815	-0.138
TMEM147_Q9BVK8_116_CIPLWVGAR (UniProt Q9BVK8)	-0.0315	-0.102
SPAG5_Q96R06_907_TEQETLLLSTACPPTQEHPLPNDR (UniProt Q96R06)	-0.115	0.0555
TESC_Q96BS2_213_FLNMETMALCH (UniProt Q96BS2)	-0.431	-1.46
TOE1_Q96GM8_371_KQVCGDSIKPEETEQEVAADETR (UniProt Q96GM8)	-0.0655	-0.661
SURF2_Q15527_29+38_CILTGHELPCR (UniProt Q15527)	0.0902	-0.0729
TOPBP1_Q92547_911_VVVCVSK (UniProt Q92547)	-0.0487	-0.114
TFCP2_Q12800_72_ILPFQYVLCAATSPAVK (UniProt Q12800)	0.339	0.0755
TGS1_Q96RS0_357_ECPASGQSEPR (UniProt Q96RS0)	-0.00223	0.216

Target	probe-labelled cysteine peptide fold change (10 µM)	probe-labelled cysteine peptide fold change (50 µM)
TMEM104_Q8NE00_455_DTQLAFGCGVSNK (UniProt Q8NE00)	-0.127	-0.346
TARS_P26639_467_RFQQDDAHIFCAMEQIEDEIK (UniProt P26639)	0.126	0.326
TMEM192_Q8IY95_266_RLLALTSSDLGCQPSR (UniProt Q8IY95)	-0.0328	0.17
SSH3_Q8TE77_434_QYECSLEQALR (UniProt Q8TE77)	-0.058	-0.0996
TANK_Q92844_318_TKPSNLVNTCIR (UniProt Q92844)	-0.257	-0.558
SPECC1_Q5M775_578_ATEASAVEQTAESCEVQEMLK (UniProt Q5M775)	-0.116	-0.22
TPI1_P60174_164_VAHALAEGLGVIACIGEK (UniProt P60174)	0.0839	0.00853
SPC24_Q8NBT2_155_IEWDYECEPGMVK (UniProt Q8NBT2)	-0.17	0.000933
STXBP2_Q15833_110_AAHIFFTDTCPEPLFSELGR (UniProt Q15833)	0.0186	0.272
SORD_Q00796_301_YCNTWPVAISMLASK (UniProt Q00796)	0.251	0.115
STXBP1_P61764_110_AAHVFFTDSCPDALFNELVK (UniProt P61764)	0.24	0.527
STXBP5_Q5T5C0_933_VISLPTQNCAYK (UniProt Q5T5C0)	0.186	0.107
STRADA_Q7RTN6_107_INLEACSNEMVTFLQGELHVSK (UniProt Q7RTN6)	0.391	0.345
SUGP2_Q8IX01_417_NCFFEIIKPFDK (UniProt Q8IX01)	-0.328	-1.49
SPATA2_Q9UM82_41_QRPGSDECLR (UniProt Q9UM82)	-0.46	-1.35
TMEM173_Q86WV6_12_PHSSLHPSIPCPR (UniProt Q86WV6)	0.0393	-0.625
TBC1D4_O60343_74_SQKPEAGGCGAPAAR (UniProt O60343)	-0.579	-1.59
STXBP5_Q5T5C0_697_SRQPSGAGLCDISEGTVVPEDR (UniProt Q5T5C0)	-0.389	-0.218
TOR4A_Q9NXH8_230_HHCPEAR (UniProt Q9NXH8)	-0.165	0.0719
TDRD7_Q8NHU6_1029_CNQWSEEASMVFR (UniProt Q8NHU6)	-0.175	-0.845
STK11IP_Q8N1F8_707+710_TESPAVCPNCGSDHVVLLAVSR (UniProt Q8N1F8)	0.0186	0.166

Target	probe-labelled cysteine peptide fold change (10 µM)	probe-labelled cysteine peptide fold change (50 µM)
SP100_P23497_266+270_EMPCPLPCDEESPEAELHNHGIQINSCSVR (UniProt P23497)	-0.396	-1.25
TLE1_Q04724_621_QFQGHTDGASCIDISNDGTK<|>TLE4_Q04727_624_QFQGHTDGASCIDISNDGTK (UniProt Q04727+Q04724)	-0.231	-0.0783
TOE1_Q96GM8_80_SLLNQCIEER (UniProt Q96GM8)	-0.52	-2.28
THOP1_P52888_175_KLSLLCIDFNK (UniProt P52888)	-0.00153	0.0417
STAM2_O75886_76_VPHVALQALTLLGACVANCGK (UniProt O75886)	-0.0779	0.0749
SRP9_P49458_48_VTDDLVCLVYK (UniProt P49458)	0.216	-0.255
TOR2A_Q5JU69_54_CTLGAFCECDFRPDLPGLECDLAQHLAGQHLAK (UniProt Q5JU69)	-0.184	0.309
TGM2_P21980_371_SEGTYCCGPVPVR (UniProt P21980)	0.00473	-0.293
SORL1_Q92673_752_LEGELVPCPLAEENEFILYAVR (UniProt Q92673)	0.124	0.148
TNPO1_Q92973_862_DDLRDMFCK (UniProt Q92973)	-0.311	-0.192
THOC1_Q96FV9_396_NEGCPSFVK (UniProt Q96FV9)	-0.137	-0.0773
TEP1_Q99973_692_TVLVYLTDANADRLCPK (UniProt Q99973)	-0.328	-0.442
TK1_P04183_206_ENCPVPGKPGEAVAAR (UniProt P04183)	-0.0233	-0.211
TBC1D13_Q9NVG8_387_LLQDYPITDVCQILQK (UniProt Q9NVG8)	-0.0681	-0.374
TNFAIP2_Q03169_429_ANVIANINNCLSFR (UniProt Q03169)	-0.0434	0.184
SRPRA_P08240_253_VWELGGCANK (UniProt P08240)	-0.192	-0.783
TAPBPL_Q9BX59_39_AVDVVLDCFLAK (UniProt Q9BX59)	0.062	-0.104
THEMIS2_Q5TEJ8_355_DCEGEREENPEFTSLAVGDR (UniProt Q5TEJ8)	-0.0936	0.194
TMEM209_Q96SK2_495_TFTSQHFVQTPNKPDVTNENVFCIYQSAINPPHYELIYQR (UniProt Q96SK2)	0.145	0.0358
TANC1_Q9C0D5_800_MDALSCFLIK (UniProt Q9C0D5)	-0.167	-1.29
THADA_Q6YHU6_1605_ENHPECFCK (UniProt Q6YHU6)	-0.00737	0.033

Target	probe-labelled cysteine peptide fold change (10 µM)	probe-labelled cysteine peptide fold change (50 µM)
SON_P18583-2_2133_DLMANATCFR (UniProt P18583)	5.1e-05	-0.396
TDRD7_Q8NHU6_77_SGEITCYAMACTETAR (UniProt Q8NHU6)	-0.0811	-1.42
TEPSIN_Q96N21_273_ACGLLNCEAVLQLLTCHLR (UniProt Q96N21)	0.821	2.62
TIMELESS_Q9UNS1_96_LMVNLTQPALLCFGNLPK (UniProt Q9UNS1)	0.247	-1.08
TARS2_Q9BW92_322_IGKEQELFFFHELSPGSCFFLPR (UniProt Q9BW92)	-0.0453	-0.425
TNPO3_Q9Y5L0_580_ITECLSELCSVQVMALKK (UniProt Q9Y5L0)	-0.00843	-0.267
SNTB1_Q13884_515_DGEIQLDLHSCPK (UniProt Q13884)	-0.136	1
TBL3_Q12788_526_GLWCVQFSPMDQVLATASADGTIK (UniProt Q12788)	0.119	0.0335
SRP72_O76094_54_VVCLIQNGSFK (UniProt O76094)	0.0906	-0.275
TIGAR_Q9NQ88_114_EECPVFTPPGGETLDQVK (UniProt Q9NQ88)	-0.225	-1.35
TBCCD1_Q9NVR7_337_CNESFIYLLSPLR (UniProt Q9NVR7)	0.178	0.422
TBCD_Q9BTW9_1055_TLDHVLTHGCFDIFTTEEDHPFAVK (UniProt Q9BTW9)	-0.188	-0.0289
SPCS2_Q15005_17+26_SGGSGGCSGAGGASNCGTGSGR (UniProt Q15005)	-0.494	-1.1
TBL2_Q9Y4P3_240_GQVLSTINTNQMNNTHAAVSPCGR (UniProt Q9Y4P3)	-0.0462	0.0804
TOP1_P11387_504_AGNEKEEGETADTVGCCSLR (UniProt P11387)	-0.0614	-1.22
STRN_O43815_316_EDQCLMPEAWNVDQGVITK (UniProt O43815)	-0.23	-0.374
SYK_P43405_89+101_THASPADLCHYHSQESDGLVCLLK (UniProt P43405)	-0.0638	-0.0651
TBCE_Q15813_141_NCAVSCAGEK (UniProt Q15813)	-0.11	-1.39
SPAG7_O75391_101_SILHDVVEVAGLTSFSFGEDDDCR (UniProt O75391)	-0.0328	-0.0999
